The record followed here is PubChem BioAssay (Tox21).

Records with an inconclusive call do not appear. Calls of active or inactive are those of the source. Unless noted, calls follow the shape of the dose curve; as a rule, active = well fitted curve in the direction sought with a large enough effect in the repeat runs; inconclusive = weak or mixed curves; inactive = no such curve, though single readings can be large; an effect the other way counts as inactive or inconclusive.

Experiment [1] can be described thus: qHTS assay for small molecule agonists of the p53 signaling pathway (AID 651631; calls by dose curve; also: nearly all actives have a fitted effect of over 15% in size; also: potency is read from the fitted curve at half-maximal effect). In outline:
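Readout was fluorescence from the LiveBLAzer FRET substrate, applied for 2 h at room temperature after 16 h compound exposure at 37 °C. Cells were the p53RE-bla HCT-116 line, with beta-lactamase driven by p53 response elements.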

Experiment [2] can be described thus: qHTS assay for small molecules that induce genotoxicity in human embryonic kidney cells expressing luciferase-tagged ATAD5 (AID 651632). Also: nearly all actives have a fitted effect of over 15% in size. The essentials: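 HEK293T cells carrying a luciferase reporter tagged to ATAD5 were exposed to compound or DMSO vehicle for 16 hr at 37C, 5% CO2. Amplite was added, and after 30 min at room temperature luciferase activity was read as a marker of ATAD5 induction.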
In general terms: In qHTS, concentration-response curves come from the screen itself.

The nature of experiment [3]: qHTS assay for small molecule agonists of the p53 signaling pathway - cell viability (AID 651633; calls by dose curve; also: nearly all actives have a fitted effect of over 30% in size; also: potency is read from the fitted curve at half-maximal effect). The essentials:
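p53RE-bla cells, seeded at 4,000 per well and rested 5 h at 37 C/5% CO2, received compounds in DMSO for 16 h at 37 C. CellTiter-Glo was then added, and luminescence was read after 30 min at room temperature to gauge cytotoxicity.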

Experiment [4] in a line: qHTS assay for small molecules that induce genotoxicity in human embryonic kidney cells expressing luciferase-tagged ATAD5 - cell viability (AID 651634; calls by dose curve; also: nearly all actives have a fitted effect of over 25% in size). In outline:
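HEK293T cells expressing luciferase-tagged ATAD5 were exposed to compound or DMSO for 15.5 hr at 37C, 5% CO2. Viability was then read as live-cell protease activity by CellTiter-Fluor fluorescence after 30 min at 37C.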

Experiment [5] can be described thus: qHTS assay for small molecule disruptors of the mitochondrial membrane potential - cell viability (AID 720634; calls by dose curve; also: nearly all actives have a fitted effect of over 20% in size; also: potency is read from the fitted curve at half-maximal effect). The essentials:
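HepG2 cells seeded overnight at 37 C, then exposed to compound or DMSO for 1 hr at 37 C, 5% CO2. m-MPI dye added, then CellTiter-Glo for 30 min at room temperature; viability read as ATP luminescence.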

Experiment [6] in a line: qHTS assay for small molecule disruptors of the mitochondrial membrane potential (AID 720635). Also: potency is read from the fitted curve at half-maximal effect. The essentials: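 HepG2 cells (2,000/well) attached overnight at 37C, then took compound for 1 hr at 37C, 5% CO2. Mito-MPS dye was added for 30 min; fluorescence was read at 490/535 nm (monomers) and 540/590 nm (aggregates).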
The nature of experiment [7]: qHTS assay to test for compound auto fluorescence at 590 nm (red) in HepG2 cells (AID 720674). In outline: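 Rose Bengal sodium served as the red fluorophore standard. HepG2 monolayers (overnight attachment, MEM with 10% FBS) were exposed to test compounds for 1 hr at 37 C and read at Ex 540/Em 590 nm.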
Experiment [8] is described as follows: qHTS assay to test for compound auto fluorescence at 535 nm (green) in HepG2 cells (AID 720675).
Experiment [9] is described as follows: qHTS assay to test for compound auto fluorescence at 460 nm (blue) in HEK293 cells (AID 720678). The essentials: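 Blue-channel (Ex/Em 405/460 nm) intensity measured in HEK293 cultures after overnight compound exposure at 37C; signal expressed relative to triamterene. Cells plated 2,000 per well in 10% dialyzed FBS medium and allowed 4-5 hr to attach.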
Experiment [10] in a line: qHTS assay to test for compound auto fluorescence at 590 nm (red) in HEK293 cells (AID 720679). In outline:
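Red-channel autofluorescence (Ex/Em 540/590 nm; Rose Bengal sodium reference) was measured after overnight 37C, 5% CO2 exposure of attached HEK293 cells, 2,000 per well in medium with 10% dialyzed FBS.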

Experiment [11] can be described thus: qHTS assay to test for compound auto fluorescence at 535 nm (green) in HEK293 cells (AID 720680).
Experiment [12] can be described thus: qHTS assay to test for compound auto fluorescence at 460 nm (blue) in HEK293 cell free culture (AID 720681). The essentials: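 Test compounds were pinned into cell-free culture medium (DMEM with 10% FBS) and fluorescence was read directly at Ex/Em 405/460 nm. Signals were expressed as fluorescence equivalents of triamterene, with DMSO vehicle as control.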
Experiment [13] can be described thus: qHTS assay to test for compound auto fluorescence at 535 nm (green) in HEK293 cell free culture (AID 720682). In outline: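 Compounds were pin-transferred into cell-free DMEM with 10% FBS, and green fluorescence was read at excitation 485 nm and emission 535 nm. Intensities were expressed as fluorescein-equivalent values.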
Experiment [14] in a line: qHTS assay to test for compound auto fluorescence at 590 nm (red) in HEK293 cell free culture (AID 720683). In outline:
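Tox21 10K library compounds were pinned into cell-free DMEM with 10% FBS and fluorescence was read at excitation 540 nm. Activity is expressed as Rose Bengal sodium equivalency.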

Experiment [15] can be described thus: qHTS assay to test for compound auto fluorescence at 590 nm (red) in HepG2 cell free culture (AID 720684). In outline: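 Measured in medium alone (MEM containing 10% FBS) following pintool addition of compound; emission at 590 nm with 540 nm excitation, referenced to Rose Bengal sodium.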
Experiment [16] in a line: qHTS assay to test for compound auto fluorescence at 460 nm (blue) in HepG2 cell free culture (AID 720685). In outline:
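Compound (23 nL) or DMSO pinned into cell-free MEM with 10% FBS; blue fluorescence read at 405/460 nm excitation/emission, expressed as auto-fluorescence equivalency to triamterene.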

Experiment [17] is described as follows: qHTS assay to test for compound auto fluorescence at 535 nm (green) in HepG2 cell free culture (AID 720686).
A short description of experiment [18]: qHTS assay to test for compound auto fluorescence at 460 nm (blue) in HepG2 cells (AID 720687). In outline:
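Cells (2,000/well in MEM with 10% FBS) attached overnight at 37 C, then were exposed to compound or DMSO for 1 hr at 37 C, 5% CO2. Fluorescence read at Ex/Em 405/460 nm, expressed as triamterene-equivalent signal.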

Experiment [19] concerns the target Glucocorticoid receptor (Homo sapiens) (UniProt P04150). In words: qHTS assay to identify small molecule agonists of the glucocorticoid receptor (GR) signaling pathway (AID 720691; active = well fitted activation curve with a large enough effect in the signal ratio in the repeat runs, not every such curve was filed as active; the % refers to the signal ratio). In outline: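 GR-bla HeLa cells (beta-lactamase reporter under glucocorticoid response element) were plated 4 h at 37 C/5% CO2, given compounds in DMSO, and incubated 18 h at 37 C. LiveBLAzer B/G FRET substrate was added for 2 h at room temperature, then fluorescence intensity read.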

For experiment [20] the target is unchanged. As to the kind of experiment: qHTS assay to identify small molecule antagonists of the glucocorticoid receptor (GR) signaling pathway (AID 720692; active = well fitted inhibition curve with a large enough effect in the signal ratio in the repeat runs, not every such curve was filed as active; the % refers to the signal ratio; also: potency is read from the fitted curve at half-maximal effect). The essentials:
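GR-bla HeLa cells (beta-lactamase reporter under glucocorticoid response element) were pre-plated 4 h at 37 C, treated with compounds plus 5 nM dexamethasone (final) for 18 h, then read by LiveBLAzer B/G FRET fluorescence after 2 h.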

Chain of Glucocorticoid receptor (Homo sapiens) (P04150 whole entry, looked up): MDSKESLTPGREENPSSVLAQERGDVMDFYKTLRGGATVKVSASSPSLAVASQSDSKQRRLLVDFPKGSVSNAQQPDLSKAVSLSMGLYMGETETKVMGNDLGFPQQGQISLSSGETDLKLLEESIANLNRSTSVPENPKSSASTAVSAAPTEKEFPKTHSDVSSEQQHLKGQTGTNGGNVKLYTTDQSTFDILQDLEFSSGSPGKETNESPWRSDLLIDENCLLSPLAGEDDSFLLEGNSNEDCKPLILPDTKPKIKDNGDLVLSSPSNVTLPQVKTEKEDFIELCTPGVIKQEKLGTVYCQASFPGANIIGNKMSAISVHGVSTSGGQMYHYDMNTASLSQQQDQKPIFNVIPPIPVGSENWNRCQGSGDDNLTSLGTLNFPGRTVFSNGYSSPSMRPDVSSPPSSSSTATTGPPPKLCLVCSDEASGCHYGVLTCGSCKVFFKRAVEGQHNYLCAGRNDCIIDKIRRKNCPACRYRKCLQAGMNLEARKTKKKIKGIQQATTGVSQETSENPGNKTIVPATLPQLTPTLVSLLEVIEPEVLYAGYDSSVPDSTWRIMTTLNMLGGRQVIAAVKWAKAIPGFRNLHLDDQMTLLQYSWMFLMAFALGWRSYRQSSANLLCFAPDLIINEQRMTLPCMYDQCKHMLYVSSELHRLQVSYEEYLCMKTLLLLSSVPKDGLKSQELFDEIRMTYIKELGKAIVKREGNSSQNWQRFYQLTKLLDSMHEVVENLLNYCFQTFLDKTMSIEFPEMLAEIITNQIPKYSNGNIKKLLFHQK

On to `CC(Cl)Cl`, for which the Potency result in experiment [1], in experiment [2], in experiment [3], in experiment [4], in experiment [5] and in [6] was “inactive” in each case. Further, the outcome in experiment [7], in [8], in [9], in experiment [10], in experiment [11] and in experiment [12] was inactive. Moreover, the call in experiment [13], in experiment [14], in experiment [15], in [16], in experiment [17] and in experiment [18] was inactive. Besides, in experiment [19], the outcome was inactive.
As to `N#Cc1cc(I)c(O)c(I)c1`, the Potency was 4.33 µM (active) in experiment [1], 34.4 µM (active) in experiment [3], 4.33 µM (active) in experiment [5] and 3.44 µM (active) in experiment [6]. The Potency result in [2] and in experiment [4] was “inactive” in each case. Moreover, the call in experiment [7], in experiment [8], in [9], in experiment [10], in experiment [11] and in [12] was inactive. For the same compound, the compound was called inactive in experiment [13], in experiment [14], in experiment [15], in experiment [16], in experiment [17] and in [18]. Besides, the outcome in experiment [19] was inactive.
Consider `CCOP(=O)(OCC)SCCSCC`, for which the Potency result in experiment [1], in experiment [2], in [3], in experiment [4], in experiment [5] and in experiment [6] was “inactive” each time. The outcome in [7], in experiment [8], in experiment [10], in experiment [11], in experiment [12] and in experiment [13] was inactive. Besides, the outcome in experiment [14], in [15], in experiment [16], in experiment [17] and in [18] was inactive.
With `CCOc1nc(F)cc2nc(S(=O)(=O)Nc3c(Cl)cccc3Cl)nn12`, the Potency result in [1], in experiment [2], in experiment [3], in [4], in experiment [5] and in [6] was “inactive” throughout. Moreover, in [20], the Potency result was “inactive”. In addition, the call in experiment [7], in experiment [8], in experiment [9], in experiment [10], in experiment [11] and in experiment [12] was inactive. Also, the call in [13], in experiment [14], in [15], in [16], in experiment [17] and in experiment [18] was inactive. The compound was classed as inactive in [19].
For `CC1CC(CC2CCC(N)C(C)C2)CCC1N` (stereo unspecified), the Potency entry in experiment [1], in experiment [2], in experiment [3], in experiment [4], in experiment [5] and in experiment [6] was “inactive” each time. In addition, in experiment [20], the Potency result was “inactive”. Further, the compound was classed as inactive in experiment [7], in experiment [8], in [10], in experiment [11], in [12] and in experiment [13]. For the same compound, the compound was classed as inactive in [14], in experiment [15], in experiment [16], in experiment [17], in [18] and in [19].
As to `CC(c1ccc(O)cc1)(c1ccc(O)cc1)c1ccc(O)cc1`, the Potency in [1] is 6.86 µM (active); in experiment [3], 6.86 µM (active); in experiment [6], 48.6 µM (active); in experiment [20], 19.5 µM (active). For the same compound, the Potency entry in [2], in experiment [4] and in experiment [5] was “inactive” each time. The result in experiment [7], in [8], in [9], in experiment [10], in [11] and in [12] was inactive. The compound was called inactive in experiment [13], in experiment [14], in [15], in experiment [16], in [17] and in experiment [18].
With `N#CCc1ccccc1`, the Potency entry in [1], in [2], in experiment [3], in experiment [4], in experiment [5] and in experiment [6] was “inactive” in each case. The outcome in experiment [7], in experiment [8], in experiment [9], in [10], in experiment [11] and in experiment [12] was inactive. Also, the outcome in [13], in [14], in experiment [15], in [16], in experiment [17] and in [18] was inactive.
